The record followed here is PubChem BioAssay (NCI).

Test systems include SK-MEL-2 melanoma; EKVX NSCLC; SN12C renal; UO-31 renal; TK-10 renal; ACHN renal; CAKI-1 renal; A498 renal; CCRF-CEM leukemia; MOLT-4 leukemia.
What all share (assay): NCI-60 one-dose screen, 48 h (100 = growth as untreated, 0 = no growth, -100 = all killed)
Common to all, as to settings: 10 µM unless noted

About 83,000 compounds went through this panel and 20% of them were active in at least one assay; those are over-represented in the sample as a whole.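 The test compound was applied at a single concentration to cells in 96-well plates for 48 hours, and percent growth was recorded.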 Unmarked numbers belong to inactive results. Calls of active or inactive are those of the source. The calls were made as follows: active = growth percent below 10; inactive = the rest.

For the compound `COc1ccc(C/C(C)=C(\c2ccc(O)cc2)c2ccc(OCCN3CCCC3)cc2)cc1`, the growth in the experiment on SK-MEL-2 melanoma was 100%; in the experiment with EKVX NSCLC it was 101%; with SN12C renal it was 100%; with UO-31 renal, 86.1%; with TK-10 renal it was 121%; with ACHN renal it was 97.1%. Besides, the growth in the experiment on CAKI-1 renal was 97%; with A498 renal, 91.7%; in the experiment with CCRF-CEM leukemia it was 92.3%; in the experiment with MOLT-4 leukemia, 85.3%.
As for `CCCCCCCCNc1cc2c3c(c1)CCCN3CCC2`, the growth in the experiment on SK-MEL-2 melanoma was -46.6% (active); with EKVX NSCLC, 10%; in the experiment with SN12C renal it was 9.8% (active); in the experiment on UO-31 renal, 61%; in the experiment with TK-10 renal, 41.7%; with ACHN renal, 30.9%. The growth in the experiment with CAKI-1 renal was 38.6%; in the experiment on A498 renal it was 80.2%; with CCRF-CEM leukemia, 42.8%; with MOLT-4 leukemia, 27.5%.
As for `Nc1nc(C(=O)N/N=C/c2ccc(N3CCOCC3)cc2)nn1-c1ccc(S(N)(=O)=O)cc1`, the growth with SK-MEL-2 melanoma was 104%; in the experiment on EKVX NSCLC, 101%; in the experiment with SN12C renal, 103%; with UO-31 renal it was 85.4%; in the experiment on TK-10 renal it was 94.4%; in the experiment with ACHN renal, 109%. Moreover, the growth in the experiment on CAKI-1 renal is 89.8%; in the experiment on A498 renal, 107%; in the experiment with CCRF-CEM leukemia, 112%; in the experiment on MOLT-4 leukemia, 123%.
In the case of `CCN(CC)CCN(CCN(CC)CC)c1ccccc1`, the growth was 106% with SK-MEL-2 melanoma; 97.2% in the experiment with EKVX NSCLC; 78.5% in the experiment with SN12C renal; 66.4% in the experiment with UO-31 renal; 102% in the experiment with TK-10 renal; 95.7% in the experiment on ACHN renal. The growth with CAKI-1 renal was 86.6%; with A498 renal, 94.5%; in the experiment with CCRF-CEM leukemia it was 93.3%; in the experiment on MOLT-4 leukemia, 89.8%.
Turning to `COc1ccc(OC)c(Nc2nnc(-c3ccc(Cl)cc3)o2)c1`, the growth with SK-MEL-2 melanoma was 96.9%; with EKVX NSCLC, 82.5%; with SN12C renal it was 90.1%; with UO-31 renal, 51.8%; in the experiment with TK-10 renal, 36%; with ACHN renal it was 30.8%. Further, the growth is 65.3% in the experiment with CAKI-1 renal, 96% with A498 renal, 108% in the experiment on CCRF-CEM leukemia and 88.5% in the experiment with MOLT-4 leukemia.
For the compound `COc1cccc2c(N=NC(=O)c3ccc(S(N)(=O)=O)cc3)c(O)[nH]c12`, the growth in the experiment with SK-MEL-2 melanoma was 112%; in the experiment with EKVX NSCLC, 98.4%; with SN12C renal, 98.3%; in the experiment with UO-31 renal it was 76.7%; with TK-10 renal it was 108%; in the experiment on ACHN renal, 105%. Besides, the growth with CAKI-1 renal is 93.6%; in the experiment on A498 renal it was 94.8%; in the experiment on CCRF-CEM leukemia it was 112%; in the experiment with MOLT-4 leukemia it was 109%.
`O=c1[nH]c(-c2ccc(Cl)cc2)cn1-c1ccc(-n2cc(-c3ccc(Cl)cc3)[nH]c2=O)cc1`: the growth is 95.9% with SK-MEL-2 melanoma; 109% in the experiment with EKVX NSCLC; 92% with SN12C renal; 105% in the experiment with UO-31 renal; 103% with TK-10 renal; 102% with ACHN renal. The growth in the experiment on CAKI-1 renal is 65.1%; in the experiment with A498 renal, 109%; in the experiment on CCRF-CEM leukemia, 107%; in the experiment with MOLT-4 leukemia it was 107%.
As for `O=C(O)c1cn(C2CC2)c2cc(N3CCN(C(=O)N/N=C/c4ccccc4)CC3)c(F)cc2c1=O`, the growth with SK-MEL-2 melanoma was 98.7%; with EKVX NSCLC it was 101%; in the experiment with SN12C renal, 112%; in the experiment with UO-31 renal it was 74%; in the experiment on TK-10 renal, 96.5%; in the experiment on ACHN renal, 101%. In addition, the growth is 93.3% in the experiment with CAKI-1 renal, 109% in the experiment with A498 renal, 96.9% in the experiment with CCRF-CEM leukemia and 85.4% in the experiment with MOLT-4 leukemia.
On to `COc1cc2c3c(n(CCCCNCCCn4c5c(c6cc(OC)c(OC)cc6c4=O)C(=O)c4cc6c(cc4-5)OCO6)c(=O)c2cc1OC)-c1cc2c(cc1C3=O)OCO2`, for which the growth in the experiment on SK-MEL-2 melanoma is 114%; with EKVX NSCLC, 90.3%; in the experiment with SN12C renal it was 102%; in the experiment on UO-31 renal it was 84.1%; in the experiment on TK-10 renal, 100%; in the experiment with ACHN renal, 95%. Also, the growth with CAKI-1 renal was 93.3%; with A498 renal it was 103%; in the experiment on CCRF-CEM leukemia, 101%; in the experiment on MOLT-4 leukemia it was 96.5%.
Take `Cc1ccc2nc(Cl)c(Cn3nnnc3SCc3ccccc3)cc2c1`: the growth was 96.6% in the experiment with SK-MEL-2 melanoma; 80.7% with EKVX NSCLC; 92.8% with SN12C renal; 69.6% with UO-31 renal; 97.9% in the experiment with TK-10 renal; 91.8% with ACHN renal. The growth is 72.1% with CAKI-1 renal, 74.5% with A498 renal, 93.9% in the experiment with CCRF-CEM leukemia and 97.8% with MOLT-4 leukemia.
For the compound `Nc1c(C(=O)O)cc(Cl)cc1[N+](=O)[O-]`, the growth in the experiment with SK-MEL-2 melanoma is 110%; in the experiment with EKVX NSCLC it was 103%; in the experiment on SN12C renal, 93.9%; in the experiment on UO-31 renal, 79.3%; in the experiment on TK-10 renal it was 118%; in the experiment on ACHN renal, 96.5%. Besides, the growth with CAKI-1 renal was 111%; in the experiment on A498 renal it was 100%; in the experiment with CCRF-CEM leukemia, 78.6%; with MOLT-4 leukemia, 94.2%.
On to `C[C@@H]1CC[C@@]2(OC1)O[C@H]1C[C@H]3[C@@H]4CC=C5C[C@@H](O[C@@H]6O[C@H](CO)[C@@H](O[C@@H]7O[C@@H](CO)[C@H](O)[C@H]7O)[C@H](O)[C@H]6O[C@@H]6O[C@@H](C)[C@H](O)[C@@H](O)[C@H]6O)CC[C@]5(C)[C@H]4CC[C@]3(C)[C@H]1[C@@H]2C`, for which the growth in the experiment with SK-MEL-2 melanoma is -87% (active); with EKVX NSCLC, -66.6% (active); in the experiment with SN12C renal, -97.4% (active); with UO-31 renal, -99.5% (active); in the experiment on TK-10 renal, -81.2% (active); with ACHN renal it was -98.3% (active). For the same compound, the growth in the experiment with CAKI-1 renal was -93.4% (active); in the experiment on A498 renal, -95.6% (active); in the experiment on CCRF-CEM leukemia it was -74.2% (active); with MOLT-4 leukemia, -60% (active).
In the case of `O=C(CSc1nc2ccc([N+](=O)[O-])cc2[nH]1)Nc1cccc([N+](=O)[O-])c1`, the growth with SK-MEL-2 melanoma is 49.2%; in the experiment with EKVX NSCLC, 48.8%; with SN12C renal it was 49.6%; in the experiment with UO-31 renal, 33.4%; with TK-10 renal it was 69.5%; with ACHN renal it was 62.5%. The growth in the experiment with CAKI-1 renal was 41.2%; with A498 renal it was 31.7%; in the experiment with CCRF-CEM leukemia it was 40.8%; in the experiment with MOLT-4 leukemia it was 43.6%.
Regarding `CCN(CC)c1ccc(/C=N/NC(=O)c2ccc(Nc3ccnc(C(F)(F)F)c3)cc2)c(O)c1`, the growth with SK-MEL-2 melanoma is 56.8%; in the experiment on EKVX NSCLC, 11.2%; in the experiment on SN12C renal, 24.4%; with UO-31 renal, 4.15% (active); with TK-10 renal it was 43.5%; with ACHN renal it was 7.21% (active). Further, the growth in the experiment with CAKI-1 renal was 7.86% (active); in the experiment on A498 renal, 44.3%; in the experiment on CCRF-CEM leukemia, 25.5%; in the experiment on MOLT-4 leukemia, 103%.
In the case of `COc1ccc2c(c1)c(-c1ccc(-c3cn(C)c4ccc(OC)cc34)[nH]1)cn2C`, the growth in the experiment with SK-MEL-2 melanoma is 45.3%; with EKVX NSCLC it was -4.9% (active); with SN12C renal it was 31.7%; in the experiment on UO-31 renal, -47.3% (active); in the experiment on TK-10 renal it was 35.7%; in the experiment on ACHN renal it was -44.6% (active). The growth with CAKI-1 renal is 25.6%; in the experiment with A498 renal it was 71.8%; in the experiment with CCRF-CEM leukemia, -5.64% (active); with MOLT-4 leukemia, 27.7%.
Regarding `Cc1ccc(C)n1/C=C/n1c(C)ccc1C`, the growth with SK-MEL-2 melanoma is 109%; in the experiment with EKVX NSCLC it was 85.9%; with SN12C renal it was 118%; in the experiment with UO-31 renal, 93.6%; with TK-10 renal, 93.5%; in the experiment with ACHN renal, 112%. The growth in the experiment with CAKI-1 renal was 69.5%; in the experiment on A498 renal, 85.8%; in the experiment on CCRF-CEM leukemia it was 88.4%; in the experiment on MOLT-4 leukemia it was 117%.
On to `COc1cc(/C=C\c2cc(/C=C\c3ccc(O)c(OC)c3)n(C(=O)CNc3ccc(Cl)cc3)n2)ccc1O`, for which the growth with SK-MEL-2 melanoma was 9.05% (active); in the experiment with EKVX NSCLC it was 42.2%; with SN12C renal, 22.5%; in the experiment with UO-31 renal, 15.9%; in the experiment on TK-10 renal it was 47.2%; with ACHN renal, 23.6%. Further, the growth in the experiment on CAKI-1 renal was 29.3%; in the experiment on A498 renal it was 44.5%; in the experiment with CCRF-CEM leukemia, 10%; in the experiment on MOLT-4 leukemia it was 8.25% (active).
For the compound `Cc1ccc(-c2nc(C#N)c(S(=O)(=O)NCCO)o2)cc1`, the growth is 64.9% with SK-MEL-2 melanoma; 104% in the experiment on EKVX NSCLC; 81.2% in the experiment with SN12C renal; 62.1% in the experiment with UO-31 renal; 65.7% in the experiment with TK-10 renal; 67.7% in the experiment with ACHN renal. Besides, the growth with CAKI-1 renal was 71%; in the experiment with A498 renal, 108%; in the experiment with CCRF-CEM leukemia, -17.5% (active); in the experiment with MOLT-4 leukemia, 19.8%.
In the case of `CC/C(Cc1ccccc1)=C(\c1ccc(OCCN2CCCCCC2)cc1)c1ccc(OC(=O)NCc2ccccc2)cc1`, the growth in the experiment with SK-MEL-2 melanoma is 98.9%; in the experiment on EKVX NSCLC it was 69.5%; with SN12C renal, 66%; with UO-31 renal, 59.2%; with TK-10 renal it was 91.6%; in the experiment with ACHN renal, 95%. Besides, the growth with CAKI-1 renal is 93.8%; with A498 renal it was 82.5%; in the experiment with CCRF-CEM leukemia it was 47.5%; with MOLT-4 leukemia it was 42.6%.
As for `O[C@@H](c1cc(C(F)(F)F)nc2c(C(F)(F)F)cccc12)[C@H]1CCCCN1`, the growth was 77% in the experiment on SK-MEL-2 melanoma; 69.7% in the experiment on EKVX NSCLC; 63.8% in the experiment with SN12C renal; 50.4% in the experiment with UO-31 renal; 66% with TK-10 renal; 37.8% with ACHN renal. The growth in the experiment with CAKI-1 renal is 76.5%; with A498 renal, 60%; in the experiment on CCRF-CEM leukemia it was 73%; in the experiment with MOLT-4 leukemia it was 31.8%.
In the case of `C(/C=C/c1ccccc1)=Nc1ccc(CCc2ccc(N=C/C=C/c3ccccc3)cc2)cc1`, the growth in the experiment on SK-MEL-2 melanoma is 41.5%; with EKVX NSCLC, 121%; in the experiment on SN12C renal it was 92.7%; in the experiment with UO-31 renal, 86.4%; in the experiment on TK-10 renal it was 93.8%; in the experiment with ACHN renal, 6.67% (active). Further, the growth in the experiment with CAKI-1 renal was 41.7%; in the experiment with A498 renal, 109%; in the experiment with CCRF-CEM leukemia, 95.3%; in the experiment with MOLT-4 leukemia, 78.2%.
